Experimental data from PubChem BioAssay (NCI).
The panel holds about 83,000 compounds, 20% with a hit somewhere; the sample as a whole holds those more often.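 Testing used 96-well plates and a 48-hour single-concentration exposure. Example: -40 means 40% of the starting cells died.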 Calls of active or inactive are those of the source. How the source made its calls: active means growth percent below 10; inactive means the rest.

Legend:
Experiment in all cases: NCI-60 one-dose screen, 48 h (100 = growth as untreated, 0 = no growth, -100 = all killed)
Details in all cases: 10 µM unless noted
SK-MEL-2 melanoma = system: SK-MEL-2 melanoma
SN12C renal = system: SN12C renal
UO-31 renal = system: UO-31 renal
TK-10 renal = system: TK-10 renal
ACHN renal = system: ACHN renal
CAKI-1 renal = system: CAKI-1 renal
A498 renal = system: A498 renal
CCRF-CEM leukemia = system: CCRF-CEM leukemia
MOLT-4 leukemia = system: MOLT-4 leukemia
SR leukemia = system: SR leukemia
RPMI-8226 leukemia = system: RPMI-8226 leukemia
OVCAR-8 ovarian = system: OVCAR-8 ovarian
OVCAR-5 ovarian = system: OVCAR-5 ovarian
OVCAR-4 ovarian = system: OVCAR-4 ovarian
IGROV1 ovarian = system: IGROV1 ovarian
OVCAR-3 ovarian = system: OVCAR-3 ovarian
HS 578T breast = system: HS 578T breast
NCI/ADR-RES ovarian = system: NCI/ADR-RES ovarian
SK-OV-3 ovarian = system: SK-OV-3 ovarian

Measured: growth

COc1ccc(NC(=O)[C@H](C)N)cc1C(=O)Nc1cccc(C2CC(=O)c3c(cc(OC)c(OC)c3OC)O2)c1 (some centres not stated)
inactive: SK-MEL-2 melanoma 101% | SN12C renal 93.8% | UO-31 renal 73% | TK-10 renal 102% | ACHN renal 87.1% | CAKI-1 renal 82% | A498 renal 97% | CCRF-CEM leukemia 57.4% | MOLT-4 leukemia 59.8% | SR leukemia 63.8% | RPMI-8226 leukemia 55.3% | OVCAR-8 ovarian 68.8% | OVCAR-5 ovarian 104% | OVCAR-4 ovarian 81.7% | IGROV1 ovarian 98.7% | OVCAR-3 ovarian 91.9% | HS 578T breast 95.8% | NCI/ADR-RES ovarian 86.1%

O=C(/C=C/c1cccc(OCc2ccccc2)c1)c1nc2ccccc2[nH]1
inactive: SK-MEL-2 melanoma 100% | SN12C renal 59% | UO-31 renal 33.2% | TK-10 renal 62.8% | ACHN renal 62.5% | CAKI-1 renal 66.1% | A498 renal 91.3% | CCRF-CEM leukemia 10.2% | OVCAR-8 ovarian 58% | OVCAR-5 ovarian 105% | OVCAR-4 ovarian 59.4% | SK-OV-3 ovarian 87.8% | IGROV1 ovarian 60.3% | OVCAR-3 ovarian 38.3% | NCI/ADR-RES ovarian 64.5%
active: MOLT-4 leukemia 5.98% | SR leukemia -33.3% | RPMI-8226 leukemia -52%

O=c1c2ccccc2nc(-c2ccccc2)n1/N=C/c1ccc2ccccc2c1
inactive: SK-MEL-2 melanoma 116% | SN12C renal 52.5% | UO-31 renal 58.5% | TK-10 renal 72.9% | ACHN renal 42.5% | CAKI-1 renal 48.5% | A498 renal 94.6% | CCRF-CEM leukemia 51.9% | MOLT-4 leukemia 19.5% | SR leukemia 11.5% | RPMI-8226 leukemia 39% | OVCAR-8 ovarian 50.6% | OVCAR-5 ovarian 69.4% | OVCAR-4 ovarian 85.8% | SK-OV-3 ovarian 68.5% | IGROV1 ovarian 55.6% | OVCAR-3 ovarian 67.4% | NCI/ADR-RES ovarian 53.5%

NS(=O)(=O)c1ccc(N=Nc2c(O)n(CC(=O)Nc3ccccc3Cl)c3ccccc23)cc1
active: SK-MEL-2 melanoma 9.55% | UO-31 renal 2.95% | ACHN renal 6.65% | OVCAR-8 ovarian 1.19%
inactive: SN12C renal 27.6% | TK-10 renal 63% | CAKI-1 renal 16.6% | A498 renal 80.2% | CCRF-CEM leukemia 50.5% | MOLT-4 leukemia 26.7% | SR leukemia 26.9% | RPMI-8226 leukemia 29% | OVCAR-5 ovarian 56.3% | OVCAR-4 ovarian 53% | SK-OV-3 ovarian 36.7% | IGROV1 ovarian 18% | OVCAR-3 ovarian 21.3% | HS 578T breast 50.5% | NCI/ADR-RES ovarian 30.4%

O=C1c2c(c3c4cc(F)ccc4oc3c3[nH]c4ccc(Br)cc4c23)C(=O)N1O
inactive: SN12C renal 19.2% | TK-10 renal 137% | CAKI-1 renal 21.9% | A498 renal 119% | RPMI-8226 leukemia 34.2% | OVCAR-8 ovarian 19.8% | OVCAR-5 ovarian 108% | OVCAR-4 ovarian 76.6% | IGROV1 ovarian 46.3% | OVCAR-3 ovarian 67.2% | NCI/ADR-RES ovarian 30.7%
active: SK-MEL-2 melanoma 5.56% | UO-31 renal 9.04% | ACHN renal -33.8% | CCRF-CEM leukemia 9.46% | MOLT-4 leukemia 7.83% | SR leukemia 4.45% | SK-OV-3 ovarian 4.35% | HS 578T breast -4.24%

COc1cc(OC)cc(C(=O)Nc2cccc(-c3cn(-c4ccc(S(N)(=O)=O)cc4)nn3)c2)c1
inactive: SK-MEL-2 melanoma 92.6% | SN12C renal 70% | UO-31 renal 96.3% | TK-10 renal 94.8% | ACHN renal 88.5% | CAKI-1 renal 60.8% | A498 renal 116% | CCRF-CEM leukemia 105% | RPMI-8226 leukemia 114% | OVCAR-8 ovarian 39.4% | OVCAR-5 ovarian 113% | OVCAR-4 ovarian 72% | SK-OV-3 ovarian 47.5% | IGROV1 ovarian 99.5% | OVCAR-3 ovarian 90.9% | HS 578T breast 70.3% | NCI/ADR-RES ovarian 94.4%

COc1ccc2c(c1)C(=N/N=C(\C)c1ccc(OC)c(S(N)(=O)=O)c1)C(=O)N2
inactive: SK-MEL-2 melanoma 92.6% | UO-31 renal 95.1% | TK-10 renal 102% | ACHN renal 101% | CAKI-1 renal 79.5% | A498 renal 99.5% | CCRF-CEM leukemia 74% | MOLT-4 leukemia 94.5% | SR leukemia 83.2% | RPMI-8226 leukemia 83% | OVCAR-8 ovarian 92.7% | OVCAR-5 ovarian 99.8% | OVCAR-4 ovarian 96.6% | SK-OV-3 ovarian 97.6% | IGROV1 ovarian 107% | OVCAR-3 ovarian 106% | HS 578T breast 70.3% | NCI/ADR-RES ovarian 100%

Cn1cc(-c2nc(N)nnc2-c2c[nH]c3ccc(Br)cc23)c2cccnc21
inactive: SK-MEL-2 melanoma 30.5% | SN12C renal 49.8% | UO-31 renal 48.9% | TK-10 renal 90.4% | ACHN renal 50.6% | CAKI-1 renal 47.9% | A498 renal 131% | CCRF-CEM leukemia 36.1% | MOLT-4 leukemia 27.5% | SR leukemia 29.1% | RPMI-8226 leukemia 45% | OVCAR-8 ovarian 47.9% | OVCAR-5 ovarian 80.3% | OVCAR-4 ovarian 71.1% | SK-OV-3 ovarian 61.8% | IGROV1 ovarian 46.2% | OVCAR-3 ovarian 29.2% | HS 578T breast 33.9% | NCI/ADR-RES ovarian 78.7%

Cc1cccc(Nc2nc3ccccc3nc2/C=C/c2ccc(F)cc2)c1
inactive: SK-MEL-2 melanoma 98.3% | SN12C renal 90.9% | UO-31 renal 67.9% | TK-10 renal 151% | ACHN renal 89.9% | CAKI-1 renal 79.9% | A498 renal 112% | CCRF-CEM leukemia 97.1% | MOLT-4 leukemia 80.9% | SR leukemia 87.2% | RPMI-8226 leukemia 91.8% | OVCAR-8 ovarian 85.1% | OVCAR-5 ovarian 101% | OVCAR-4 ovarian 88.9% | SK-OV-3 ovarian 105% | IGROV1 ovarian 75.3% | OVCAR-3 ovarian 108% | HS 578T breast 83.8% | NCI/ADR-RES ovarian 91.1%

O=c1[nH]c(=O)c2c(-c3cc4ccccc4oc3=O)ccnc2[nH]1
inactive: SK-MEL-2 melanoma 82.6% | SN12C renal 81% | UO-31 renal 71.6% | TK-10 renal 105% | ACHN renal 53.2% | CAKI-1 renal 48.1% | A498 renal 148% | CCRF-CEM leukemia 101% | MOLT-4 leukemia 111% | SR leukemia 71.8% | RPMI-8226 leukemia 95% | OVCAR-8 ovarian 61.6% | OVCAR-5 ovarian 111% | OVCAR-4 ovarian 88.3% | SK-OV-3 ovarian 71.2% | IGROV1 ovarian 79.4% | OVCAR-3 ovarian 98.9% | HS 578T breast 70.4% | NCI/ADR-RES ovarian 86.9%

CCCCSc1nc(Nc2ccc(C(C)=O)cc2)c(C#N)c(-c2ccc(OC)cc2)n1
inactive: SK-MEL-2 melanoma 114% | SN12C renal 27.9% | UO-31 renal 14.5% | CAKI-1 renal 34% | A498 renal 59.7% | CCRF-CEM leukemia 100% | MOLT-4 leukemia 88% | SR leukemia 70.9% | RPMI-8226 leukemia 91% | OVCAR-8 ovarian 27.5% | OVCAR-5 ovarian 57.9% | SK-OV-3 ovarian 106% | IGROV1 ovarian 38.5% | OVCAR-3 ovarian 20.8% | HS 578T breast 66.1% | NCI/ADR-RES ovarian 58.1%
active: TK-10 renal -3.09% | ACHN renal 2.58% | OVCAR-4 ovarian -45.4%

CC(=O)Nc1ccc(-c2nc3cc(-c4ccc(O)cc4)ccc3n2C)cc1
inactive: SK-MEL-2 melanoma 84.1% | SN12C renal 40.1% | UO-31 renal 30.8% | TK-10 renal 79% | ACHN renal 50.3% | CAKI-1 renal 34.6% | A498 renal 72.4% | CCRF-CEM leukemia 43.8% | MOLT-4 leukemia 13.9% | SR leukemia 23.1% | RPMI-8226 leukemia 41.3% | OVCAR-8 ovarian 54.8% | OVCAR-5 ovarian 74.2% | OVCAR-4 ovarian 54.5% | SK-OV-3 ovarian 94.5% | IGROV1 ovarian 34.8% | OVCAR-3 ovarian 49% | HS 578T breast 66.1% | NCI/ADR-RES ovarian 55.3%
